Screening results (PubChem BioAssay)
G9a inh: inhibitors of human histone lysine methyltransferase G9a; Potency, µM (doses to about 102 µM), for the others: at the top dose activity, negative = inhibition, hits mostly inhibitors; AID 504332; 8.8% of 350,000 active; G9a H3K9 monomethylation, AlphaScreen, 2 h; Q96KQ7; further: potency means the concentration at half of the fitted maximal effect; on the % scale 0 is the no-effect control and ±100 the full control effect; nearly all actives have a fitted effect of over 75% in size
Target sequence (Q96KQ7 913-1193 limits assumed): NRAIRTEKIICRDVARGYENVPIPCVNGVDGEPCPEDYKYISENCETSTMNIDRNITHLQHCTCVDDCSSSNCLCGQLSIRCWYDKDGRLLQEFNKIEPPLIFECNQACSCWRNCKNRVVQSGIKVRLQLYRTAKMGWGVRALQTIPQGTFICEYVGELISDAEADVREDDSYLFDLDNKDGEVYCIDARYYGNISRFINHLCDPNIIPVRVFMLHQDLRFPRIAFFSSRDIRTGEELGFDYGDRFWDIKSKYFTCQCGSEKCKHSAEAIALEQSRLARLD
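Step 1: enzyme (final 20 nM) with compound, 15 min RT. Step 2: substrate peptide 500 nM and SAM 20 uM, 2 h RT. Step 3: anti-H3K9me1 antibody and AlphaScreen beads, 10 min, then plate read.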
CtBP-E1A inh: blocks the CtBP interaction with E1A; activity change, % (concentration not given with the values); 0.49% of 340,000 active; AlphaScreen GST-E1A/His-CtBP binding, 1536-well; active compounds read low; in the data active means activity change below about -65%; inconclusive means mostly about -30% to -63%; further: on the % scale 0 is the no-effect control and ±100 the full control effect
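AlphaScreen with 125 nM GST-E1A and 125 nM His-CtBP (5X stocks) in Tris pH 8.0, 300 mM NaCl, BSA, Tween 20, TCEP. Compounds preincubated 2 h at 37 deg C, then glutathione donor/nickel acceptor beads added for 1 h at 37 deg C in dark.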
Six1-Eya2 blk: blocks human Six1 binding to Eya2 | Q15475+O00167 | AlphaScreen GST-Six1/His-Eya2 binding, biochemical; active compounds read low | activity change, % (concentration not given with the values) | 0.56% of 360,000 active | AID 651725; in the data active means activity change below about -65%; inconclusive means mostly about -30% to -63%; further: on the % scale 0 is the no-effect control and ±100 the full control effect
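GST-Six1 + His-Eya2 (5X stock: 250/500 nM); Tris pH 8.0, 300 mM NaCl, 0.05% BSA, 0.02% Tween 20; GSH donor/Ni acceptor beads; 1 h 37 °C dark; AlphaScreen readout.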
HP1b binding inh: HP1-beta chromodomain-methylated histone interaction inhibition; AID 540317; AlphaScreen HP1-beta / biotin-H3K9me3 peptide binding; 0.56% of 390,000 active; Potency, µM (series often up to 114 µM), without a hit: top-dose activity change, negative = inhibition, most hits filed as inhibitors; further: potency means the concentration at half of the fitted maximal effect; nearly all actives have a fitted effect of over 70% in size
Target sequence (P83916 whole entry, looked up): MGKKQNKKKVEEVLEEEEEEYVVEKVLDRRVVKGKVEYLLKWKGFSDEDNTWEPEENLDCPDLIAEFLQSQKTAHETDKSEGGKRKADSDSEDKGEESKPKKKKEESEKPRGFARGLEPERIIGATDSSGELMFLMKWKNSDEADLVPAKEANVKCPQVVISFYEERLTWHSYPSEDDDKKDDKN
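HP1-beta protein (50 nM final) preincubated 30 min at room temperature with biotinylated H3(1-18)K9me3 peptide (50 nM) in PBS pH 7.4, 0.01% Tween-20, then compound added for 30 min. AlphaScreen streptavidin donor/nickel chelate acceptor beads (10 ug/mL final), 30 min dark, luminescence read.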
BAZ2B inh: inhibitors of human BAZ2B bromodomain. Q9UIF8. AlphaScreen BAZ2B-H3K14Ac peptide displacement. Potency, µM (series often up to 114 µM), inactives show top-dose activity change, negative = inhibition, usual class: inhibitors. 4.4% of 360,000 active. AID 504333; further: potency means the concentration at half of the fitted maximal effect; on the % scale 0 is the no-effect control and ±100 the full control effect; nearly all actives have a fitted effect of over 60% in size
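BAZ2B 50 nM plus b-H3(5-23)K14Ac 50 nM, PBS pH 7.4/0.01% Tween-20, 30 min RT; compound added (max 110 uM), 30 min RT; streptavidin donor/Ni-chelate acceptor beads 10 ug/mL final, 20 min dark; AlphaScreen read.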
JMJD2A Tudor: JMJD2A Tudor domain (human) inhibition. O75164. AlphaScreen JMJD2A-Tudor / H3K4me3 peptide binding. Potency, µM (highest dose often 114 µM), for the others: at the highest dose activity change, negative = inhibition, usual class: inhibitors. 4.4% of 390,000 active; further: potency means the concentration at half of the fitted maximal effect; on the % scale 0 is the no-effect control and ±100 the full control effect; nearly all actives have a fitted effect of over 50% in size
* = called active by the depositor; ? = inconclusive; . = not tested or not shown; ! = not active in a repeat; [ ] = remark or other dose. A selection: hits, their analogues and other compounds. The true share with any hit is near 10%. Unless noted, the call rests on the fitted dose curve; in most records, active means well fitted inhibition curve with a large enough effect; inconclusive means small, poorly fitted or top-dose-only effect; inactive means no such curve, though single readings can be large or run the other way.

SMILES	G9a inh	CtBP-E1A inh	Six1-Eya2 blk	HP1b binding inh	BAZ2B inh	JMJD2A Tudor
Cc1cc(N2CCOCC2)ccc1/C=C1\SC(=O)N(C(C)C)C1=O	36%[12.7 µM]	4	2	18%	-10%	-12%
COCCc1nn2c(=O)cc(COC(=O)COc3ccc(F)cc3)nc2s1	29%[59 µM]	.	.	36%	-4%	-8%
COc1cc(/C=C2\N=C(c3ccccc3)NNC2=O)cc(OC)c1OC	25µM*	6	4	28%	-21%	-17%
N#Cc1c(Cl)nc(SCc2ccccc2)nc1-c1ccccc1	.	.	.	.	79µM*	.
CN(C)c1ccc(/C=C2/C[N+](C)(C)C/C(=C/c3ccc(N(C)C)cc3)C2=O)cc1	.	13	-8	40µM*	.	40µM*
CSc1nc(O)c(C(c2ccc(O)cc2)c2c(O)nc(SC)[nH]c2=O)c(=O)[nH]1	10µM*	-1	-3	?	?	-6%
O=C(N/N=C/c1cc(Cl)ccc1O)c1ccc(Br)cc1	6%[59 µM]	?	?	29%	?	25µM*
NCCCC[C@@H]1NC(=O)c2cc([N+](=O)[O-])cc(F)c2NCCCC[C@@H](C(N)=O)NC(=O)[C@H](CCC(N)=O)NC1=O	?	-23	4	28%	-3%	-18%
N#CC1=C(N)Oc2c(ccc3cccnc23)C1c1ccccc1 (centres undefined)	6%[59 µM]	?	7	21%	-28%	-26%
CN1CCN(c2c(F)cc3c(=O)c(C(=O)O)cn4c3c2SCC4)CC1	7.9µM*!	0	-1	29%	?	-9%
COC(=O)c1c(NC(=O)C(C)C)sc(C(=O)N2CCOCC2)c1C	45µM*	11	8	-21%	5%	-9%
CC(=O)c1c(C)nc(-c2cccc([N+](=O)[O-])c2)n1O	?	-2	2	0%	?	-26%
Cc1cccc(NC(=S)NNC(=O)Cc2ccccc2)c1	16µM*	3	2	12%	1%	-5%
CC(C)c1ccccc1-n1cc[nH]c1=S	4µM*	-6	1	23%	?	22µM*
COc1cc2c(cc1OC)C(COc1ccc3c(C)cc(=O)oc3c1)N(C(=O)c1ccc(C)c(C)c1)CC2 (centres undefined)	12%[59 µM]	.	.	22%	1%	5%
Cc1cccc(N2CCN(C(=S)Nc3ccc4nc(N5CCN(C)CC5)cc(C)c4c3)CC2)c1C	-5%[59 µM]	.	5	23%	?	-29%
Brc1ccc(OCCOCCN2CCOCC2)cc1	-40%[12.7 µM]	4	2	8%	-3%	-12%
COc1cc(N)c2ncccc2c1Cl	.	-7	3	16%[57 µM]	.	-3%
O=C(CNC(=O)c1ccccc1)OC(CCc1ccccc1)C(=O)Nc1cc(C(F)(F)F)ccc1Cl (centres undefined)	.	.	.	.	.	-18%
CCN(CC)C(=O)CSc1nc(N)c(C(=O)Nc2ccc(OC)cc2)s1	-5%[59 µM]	-20	-9	10%	-24%	-27%
Cc1ccccc1NC(=O)c1c(C)[nH]c(=S)c(C#N)c1-c1ccc(Cl)cc1	?	6	-3	18%	-4%	-6%
C#CCOCCOCCOCCNc1nc(OC)nc(N2CCN(C(=O)[C@H](CCCCN)n3cc(C(N)CO)nn3)CC2)n1 (some centres undefined)	-20%[12.7 µM]	.	.	.	?	.
CC(C)(C)OC(=O)NC(CC(=O)OCc1ccccc1)C(=O)O (centres undefined)	4%[59 µM]	.	13	9%[57 µM]	3%	-2%
Cc1nc(NCc2ccccc2)sc1C(=O)Nc1ccccc1	50µM*	-3	5	20%	?	-23%
O=C(CCN1C(=O)/C(=C\c2ccccc2F)SC1=S)Nc1ccc(C(=O)O)c(O)c1	79µM*	.	.	.	?	.
SMILES	G9a inh	CtBP-E1A inh	Six1-Eya2 blk	HP1b binding inh	BAZ2B inh	JMJD2A Tudor
CC(C)c1ccccc1NC(=O)CCc1nc2ccccc2s1	20µM*	-5	-2	17%	-13%	-20%
O=C(Nc1ccc(S(=O)(=O)Nc2nccs2)cc1)c1ccc(=O)[nH]c1	.	-25	-18	-13%	50µM*	?
Cc1cc(C)cc(OCCCCn2cncn2)c1	10µM*	-2	9	?	?	28µM*
C[C@H]1[C@@H](O)[C@@H](C)\C=C/C=C\C=C/C=C\C=C/C=C\C=C/[C@@H](O[C@H]2O[C@@H](C)[C@@H](O)[C@@H](N)[C@@H]2O)C[C@@H]2O[C@](O)(C[C@@H](O)C[C@@H](O)[C@@H](O)CC[C@@H](O)C[C@@H](O)CC(=O)O[C@H]1C)C[C@@H](O)[C@H]2C(=O)O (stereo in doubt)	9%[21.5 µM]	.	.	.	.	.
Cc1nc(N2CCN(Cc3ccc4c(c3)OCO4)CC2)nc2c1C(=O)CC(c1ccco1)C2 (centres undefined)	40µM*	-22	-19	-9%	?	?
CCN(CCCNC(=O)CCn1c(=O)[nH]c2ccccc2c1=O)c1ccccc1	50µM*	-3	-4	13%	-1%	-27%
COc1cc(O)c(C=NN2C(=O)CSC2=S)c(OC)c1	.	?	-87*	.	.	.
Cc1cccc(C)c1Nc1c(-c2ccsc2)nc2ccc(Cl)cn12	?	.	.	29%	-31%	-30%
O=C(NC(=S)N1CCCCC1c1cccnc1)c1ccc(F)cc1 (centres undefined)	32µM*	1	3	-1%	-13%[57.1 µM]	-19%
CCCCCC(=O)Cc1cc(O)cc2c1C(=O)Oc1cc(O)c(C(=O)O)c(CCCCC)c1O2	-23%[59 µM]	-3	8	-9%	?	79µM*
Cc1cccc(Oc2coc3cc(OCC(=O)NC4CCCCC4)ccc3c2=O)c1	-3%[59 µM]	.	.	17%	-1%	-13%
COc1cccc(Cn2c(CNC(=O)c3cc([N+](=O)[O-])ccc3Cl)nc3cccnc32)c1	45%[59 µM]	.	.	8%[57 µM]	-27%	-26%
Cc1cccn2c(Nc3ccccc3)c(-c3ccc(N4CCOCC4)cc3)nc12	-27%[59 µM]	.	.	67%	19%	-5%
CCc1nnc(NS(=O)(=O)c2ccc(NC(=O)CCC(=O)O)cc2)s1	.	5	3	32%	-3%	-5%
Cc1cc(C)c(C#N)c(SCC(=O)c2cccs2)n1	27%[2.33 µM]	8	7	134%	12%	-2%
CC(C)CN(CC(C)C)S(=O)(=O)c1ccc(C(=O)Nc2sc3c(c2C(N)=O)CCN(C(C)C)C3)cc1	1%[59 µM]	.	.	40%	1%	-19%
c1ccc(N=NC2=NN(c3ccccc3)CS2)cc1	.	?	-77*	.	.	.
Cc1cccc(OCC(=O)Nc2ccc(OCc3cc(=O)n4cc(C)ccc4n3)cc2)c1	-1%[59 µM]	.	.	31%[57 µM]	5%	-3%
Cc1ccc2cccc(OC(=O)/C=C\c3ccccc3)c2n1	10%	-7	2	21%	-11%	20µM*
COc1cc(OC)c(OC)cc1CN1CCc2nc(N3CCN(c4ncccn4)CC3)ncc2C1	-6%[12.7 µM]	.	.	0%	?	?
C/C=C/c1ccc(OCCCCOc2ccccc2F)c(OC)c1	70%[59 µM]	32	28	188%	186%	75%
